Results from PubChem BioAssay AID488965 (Broad Institute, 2010).
In all, about 340,000 compounds went through this assay and about 210 (0.062%) were called active. Shown is part of a subset that was picked to be rich in actives. Values without a mark were called inactive. Rule as the data show it: active = inhibition above about 30% (passing the limit was not always enough); inconclusive = no clear call, values can overlap the other calls.

What follows are molecules tested on PvdQ acylase [Pseudomonas aeruginosa LESB58] (assay: P. aeruginosa PvdQ acylase inhibitors, primary screen, biochemical, fluorescence, plate reader and imaging, single point (AID 488965;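 also: 0% = vehicle neutral wells and 100% = reference inhibitor wells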)). Details: purified PvdQ acylase, at 10 µM, stronger effect = higher value.

| Compound | inhibition |
| --- | --- |
| Cc1cc(C)cc(NC(=O)C(c2ccccc2)N2CCN(CC(=O)N3CCCC3)CC2)c1 (configuration not stated) | -12.8% |
| O=C(/C=C/c1ccccc1Cl)Nc1ccc(S(=O)(=O)Nc2ncccn2)cc1 | -4.75% |
| C/C(=N\NC(=O)Cc1ccccc1[N+](=O)[O-])c1cccnc1 | -8.6% |
| COCCCNC(=O)/C(C#N)=C/c1c(N2CCCCCC2)nc2ccccn2c1=O | -15.4% |
| C#CCOCCOCCOCCNc1nc(N2CCN(C(=O)[C@H](CO)n3cc([C@@H](N)C(C)C)nn3)CC2)nc(N2CCN(C(=O)[C@H](CCC(=O)O)n3cc([C@@H](N)[C@H](C)CC)nn3)CC2)n1 | -4.25% |
| O=C1CN(C(=O)COC(=O)/C=C/c2ccc(F)cc2)c2ccccc2N1 | -0.579% |
| Cc1ccc(N(CCC(=O)O)S(=O)(=O)c2cccc(C(F)(F)F)c2)cc1 | -8.9% |
| CO[C@@H]1[C@@H](OC(N)=O)[C@@H](O)C(Oc2ccc3c(O)c(NC(=O)c4ccc(O)c(CC=C(C)C)c4)c(=O)oc3c2C)OC1(C)C (some centres not stated) | 3.42% |
| COc1ccc(N2C(=O)CC(Sc3n[nH]c(-c4ccc(C)cc4)n3)C2=O)cc1 (configuration not stated) | -16% |
| NC(=O)c1ccc(NC(=O)COC(=O)c2c3c(nc4ccccc24)/C(=C\c2ccc4c(c2)OCO4)CCC3)cc1 | 12.2% |
| O=C(N/C(=C/c1ccc(Cl)cc1)C(=O)N1CCCCC1)c1ccco1 | -10.7% |
| CCn1c2ccccc2c2cc(NC(=O)C/C(C)=N/NC(=O)c3ccccc3N)ccc21 | -14.8% |
| CCOC(=O)N1CCC(=NNC(N)=O)CC1 | 5.61% |
| COC(=O)c1c(NC(=O)CN2C(=O)NC(CCc3ccccc3)C2=O)sc2c1CCCCC2 (configuration not stated) | 2.45% |
| O=C(NCCOc1ccccc1F)Nc1ccc(Br)cc1 | -15.7% |
| CN1C(C(=O)NCC2CC2)CC2Cn3c(nc4ccccc43)C21 (configuration not stated) | -7.73% |
| Cc1cccc(N2CCN(C(=O)c3cccc(N4C(=O)C5C6C=CC(C6)C5C4=O)c3)CC2)c1C (configuration not stated) | -11.5% |
| CC(C(=O)Nc1ccccc1-c1ccccc1)N1CCOCC1 (configuration not stated) | 4.97% |
| CCCCNC1(C#N)CCN(Cc2ccccc2)CC1 | -10.8% |

| Compound | inhibition |
| --- | --- |
| Cc1oc(-c2ccccc2Cl)[n+]([O-])c1C | -3.53% |
| COc1ccc(N(CC(=O)NC2CCCCCCC2)S(=O)(=O)c2c(C)nn(C)c2C)cc1 | -11.2% |
| O=C1C=C(c2cccc(Br)c2)C[C@@H](c2ccc(F)cc2)C1 | 63.4% (active) |
| O=C(CN1CCSCC1)N/N=C/c1ccc(F)cc1F | -7.29% |
| CNC[C@H](CC1CCCCC1)NC[C@H](NCCC1CCCC1)[C@H](C)O | -4.64% |
| Cc1ccc(NC(=O)CC2C(=O)N(Cc3ccccc3)C(=S)N2NC(=O)c2cccc(F)c2)c(C)c1 (configuration not stated) | 5.2% |
| O=C(Nc1c2c(nn1-c1ccc(F)cc1)CS(=O)C2)C12CC3CC(CC(C3)C1)C2 (configuration not stated) | -15.9% |
| Cc1c(C(=O)NC(=S)NCc2cccnc2)oc2ccccc12 | -8.97% |
| CCOc1ccc(/C=C(/NC(=O)c2ccccc2)C(=O)NCCC(=O)O)cc1 | 3.82% |
| O=C(Nc1ccc(F)cc1)c1cccnc1N1CCOCC1 | -0.858% |
| O=C1CC(C(=O)O)NC(=S)N1 (configuration not stated) | -11% |
| Cc1ccccc1-n1nc(SCC(=O)O)sc1=S | -9.08% |
| O=C(N/N=C/c1cccc(OC(=O)c2ccc([N+](=O)[O-])cc2)c1)c1cccnc1 | -8.47% |
| COc1ccc(CCN(C)C(=O)C23CC4CC(CC(Cl)(C4)C2)C3)cc1OC | 0.828% |
| O=C(NCc1cccc(CNC(=O)Nc2cccc(O)c2)c1)Nc1cccc(O)c1 | 8.11% |
| O=c1cc(Cl)c2ccccc2n1-c1ccccc1 | -10.1% |
| CCC(C(=O)NC1CCCC1)N(C(=O)Cn1nnc(-c2ccc(C)o2)n1)c1ccc(OC)c(OC)c1 (configuration not stated) | -6.8% |
| COc1ccccc1C1=CC(=O)C[C@H](c2ccc(F)cc2)C1 | 2.08% |
| CC(=O)c1ccccc1NC(=O)C1CC(=O)N(c2ccc3c(c2)OCCO3)C1 (configuration not stated) | 3.1% |

| Compound | inhibition |
| --- | --- |
| O=C(CNC(=O)OCc1ccccc1)NC1CCCCNC1=O (configuration not stated) | -2.51% |
| O=C(c1cccs1)C1C(c2ccc(Br)cc2)NC(=S)NC1(O)C(F)(F)F (configuration not stated) | -1.76% |
| Cc1csc(NC(=O)Nc2ccccc2[N+](=O)[O-])n1 | -8.58% |
| CCCCCN(C(=O)NC(=O)Nc1ccccc1OC)S(C)(=O)=O | -5.97% |
| ONC(=Nc1ccccc1)c1ccccc1Cl | -2.68% |
| NC(=O)c1ncc(C(F)(F)F)cc1Oc1ccc(F)cc1 | -11.7% |
| C=CCc1cccc2cc(C(=O)OCC)c(=O)oc12 | 13.8% |
| CCOC(=O)N1CCC(Nc2c(NCCCN3CCN(CC)CC3)c(=O)c2=O)CC1 | -6.72% |
| COc1ccccc1NS(=O)(=O)c1ccc(C)c(C(=O)NCC(c2ccco2)N(C)C)c1 (configuration not stated) | -1.08% |
| CCOc1ccc(/C(O)=C2/C(=O)C(=O)N(Cc3cccnc3)C2c2ccc(N(C)C)cc2)c(C)c1 (configuration not stated) | -1.75% |
| CC(C)(COC(=O)Nc1ccccc1)COC(=O)Nc1ccccc1 | 3.19% |
| Cc1ccc(CNC(=O)CC(NC(=O)c2ccccc2)c2ccccc2)cc1 (configuration not stated) | -6.05% |
| CC(Sc1nnc(Cc2ccc([N+](=O)[O-])cc2)o1)C(N)=O (configuration not stated) | 5.89% |
| COc1ccccc1NC(=O)C(C)OC(=O)CC1CCCC1 (configuration not stated) | -15.2% |
| COc1ccc(N2CCN(C(=O)CN3C(=O)COc4ccccc43)CC2)cc1 | -3.63% |
| Cc1c(NC(=S)NC(=O)CCc2ccccc2)c(=O)n(-c2ccccc2)n1C | -12.9% |
| CC(C)C(=O)Nc1oc(-c2ccccc2)cc1C#N | 7.27% |
| CC(OC(=O)CCc1nc(=O)c2ccccc2n1C)C(=O)NCc1ccc2c(c1)OCO2 (configuration not stated) | 11.9% |
| COc1cccc(NC(=O)c2ccccc2N(Cc2ccccc2)S(C)(=O)=O)c1 | -17.2% |
